This is an account of results in PubChem BioAssay.

Assay [1] is described as follows: small molecules captured by biotinylated probe aFSTL3 – biochemical, small-molecule microarray, fluorescence 635/667, stem cell growth factor project, primary screen (AID 1064).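 Further: measures binding of the biotinylated anti-FSTL3 antibody to printed compounds.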 The conditions noted are these: higher = more signal.
Assay [2] can be described thus: binders from COS7 lysate, DM2A8 probe, primary screen, torsin A project, cell lysate, small-molecule microarray, fluorescence 635/667 (AID 1065). The conditions noted are these: higher = more signal, COS7 lysate expressing mutant human TOR1A.
Assay [3] in a line: small molecules captured by biotinylated probe aFGF2 – biochemical, small-molecule microarray, fluorescence 635/667, stem cell growth factor project, primary screen (AID 1067).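 Further: measures binding of biotinylated aFGF2 protein to printed compounds on slides; z-score merges feature fluorescence and signal-to-noise across triplicate slides.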 The conditions noted are these: higher = more signal.
The nature of assay [4]: small molecules captured by biotinylated probe aFGF10 – biochemical, small-molecule microarray, fluorescence 635/667, stem cell growth factor project, primary screen (AID 1071).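 Further: score merges 667 nm spot intensity and signal to noise from triplicate slides.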 The settings on record: higher = more signal.
The target in assay [5] is Neurogenic locus notch homolog protein 2 (Homo sapiens) (UniProt Q04721). Kind of assay: small molecules binding Notch2 protein – biochemical, small-molecule microarray, 635 nm fluorescence, stem cell growth factors, primary screen (AID 1073). The settings on record: higher = more signal.
Neurogenic locus notch homolog protein 2 (Homo sapiens), sequence (Q04721 whole entry, looked up, canonical isoform): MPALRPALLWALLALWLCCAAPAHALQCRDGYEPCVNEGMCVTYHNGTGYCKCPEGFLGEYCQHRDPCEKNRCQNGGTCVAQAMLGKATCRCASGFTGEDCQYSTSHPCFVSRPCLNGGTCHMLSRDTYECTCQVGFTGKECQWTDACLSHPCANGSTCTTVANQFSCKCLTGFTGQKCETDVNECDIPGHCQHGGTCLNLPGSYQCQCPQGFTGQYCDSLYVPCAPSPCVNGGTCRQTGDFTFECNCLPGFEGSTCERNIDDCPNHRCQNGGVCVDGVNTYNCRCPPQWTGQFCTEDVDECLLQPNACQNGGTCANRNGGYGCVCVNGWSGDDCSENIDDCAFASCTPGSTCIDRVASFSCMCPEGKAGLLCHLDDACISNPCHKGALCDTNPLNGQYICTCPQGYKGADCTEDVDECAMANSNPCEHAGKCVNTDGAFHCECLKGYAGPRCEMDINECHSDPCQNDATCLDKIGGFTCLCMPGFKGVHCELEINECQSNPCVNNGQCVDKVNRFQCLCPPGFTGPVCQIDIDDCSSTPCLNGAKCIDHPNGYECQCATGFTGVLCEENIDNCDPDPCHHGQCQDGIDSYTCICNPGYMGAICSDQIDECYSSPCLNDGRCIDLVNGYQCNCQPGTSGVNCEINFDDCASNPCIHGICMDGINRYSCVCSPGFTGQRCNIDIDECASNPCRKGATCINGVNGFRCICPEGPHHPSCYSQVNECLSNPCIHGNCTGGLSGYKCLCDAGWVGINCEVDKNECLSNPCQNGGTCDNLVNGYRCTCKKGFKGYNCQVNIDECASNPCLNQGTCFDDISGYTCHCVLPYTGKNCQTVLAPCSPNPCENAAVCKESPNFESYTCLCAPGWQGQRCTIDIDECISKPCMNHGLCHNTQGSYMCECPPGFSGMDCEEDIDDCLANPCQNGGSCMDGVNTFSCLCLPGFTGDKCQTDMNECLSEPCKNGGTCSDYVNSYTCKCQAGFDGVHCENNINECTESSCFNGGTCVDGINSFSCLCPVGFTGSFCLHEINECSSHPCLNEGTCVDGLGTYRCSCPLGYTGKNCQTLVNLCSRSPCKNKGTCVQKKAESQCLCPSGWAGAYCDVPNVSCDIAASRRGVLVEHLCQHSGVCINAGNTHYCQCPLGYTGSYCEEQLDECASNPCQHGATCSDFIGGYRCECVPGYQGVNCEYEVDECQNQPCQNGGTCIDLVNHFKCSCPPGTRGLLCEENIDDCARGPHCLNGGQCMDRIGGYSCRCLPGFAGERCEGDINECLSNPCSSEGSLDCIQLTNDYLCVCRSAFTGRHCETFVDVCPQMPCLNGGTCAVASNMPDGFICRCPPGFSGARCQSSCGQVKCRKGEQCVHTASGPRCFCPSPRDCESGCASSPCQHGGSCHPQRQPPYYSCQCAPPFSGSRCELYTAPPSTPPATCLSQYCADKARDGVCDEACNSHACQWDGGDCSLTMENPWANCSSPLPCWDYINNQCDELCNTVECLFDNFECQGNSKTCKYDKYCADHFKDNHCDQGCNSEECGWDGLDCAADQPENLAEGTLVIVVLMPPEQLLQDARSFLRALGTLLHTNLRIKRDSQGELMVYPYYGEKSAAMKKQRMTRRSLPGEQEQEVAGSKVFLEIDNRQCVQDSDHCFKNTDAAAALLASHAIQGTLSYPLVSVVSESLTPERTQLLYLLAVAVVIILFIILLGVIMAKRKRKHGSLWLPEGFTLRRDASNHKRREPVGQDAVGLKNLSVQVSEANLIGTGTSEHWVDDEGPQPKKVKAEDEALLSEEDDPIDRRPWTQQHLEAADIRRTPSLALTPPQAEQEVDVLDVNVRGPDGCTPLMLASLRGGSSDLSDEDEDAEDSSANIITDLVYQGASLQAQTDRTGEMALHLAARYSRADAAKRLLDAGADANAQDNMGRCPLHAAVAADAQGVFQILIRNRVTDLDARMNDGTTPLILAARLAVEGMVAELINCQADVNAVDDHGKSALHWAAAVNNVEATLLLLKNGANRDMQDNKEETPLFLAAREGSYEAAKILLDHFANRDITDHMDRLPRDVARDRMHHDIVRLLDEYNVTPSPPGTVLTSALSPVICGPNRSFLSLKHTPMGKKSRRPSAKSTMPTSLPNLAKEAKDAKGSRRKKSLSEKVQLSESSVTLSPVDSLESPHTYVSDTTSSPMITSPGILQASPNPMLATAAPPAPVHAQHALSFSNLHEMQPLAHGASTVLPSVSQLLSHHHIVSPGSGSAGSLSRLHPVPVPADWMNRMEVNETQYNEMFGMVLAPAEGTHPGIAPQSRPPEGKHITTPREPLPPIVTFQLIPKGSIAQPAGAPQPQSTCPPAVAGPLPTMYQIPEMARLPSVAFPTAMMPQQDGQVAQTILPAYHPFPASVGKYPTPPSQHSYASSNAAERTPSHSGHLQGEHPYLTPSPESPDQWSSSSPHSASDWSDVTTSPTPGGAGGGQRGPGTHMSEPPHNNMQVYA
Assay [6] has as its target Pro-neuregulin-1, membrane-bound isoform (Homo sapiens) (UniProt Q02297). Put plainly: small molecules binding neuregulin-1 protein – biochemical, small-molecule microarray, fluorescence 635/667, psychiatric disease protein project, primary screen (AID 1075).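 Further: score combines 667 nm spot fluorescence with signal to noise.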 The conditions noted are these: NRG1 binding, 635 nm fluorescence, higher = more signal.
The test system of assay [7] is Neuregulin-1 EGF-like domain. Kind of assay: small molecules binding NRG1 EGF domain – biochemical, small-molecule microarray, 635 nm fluorescence, primary screen (AID 1081).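 Further: binding of the protein to compounds printed on small-molecule microarray slides.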 The settings on record: higher = more signal.
Assay [8] is described as follows: FRG1 expression reporter modulators in myotubes – cell-based, C2C12 myotubes, firefly/Renilla luciferase, luminescence, FRG1 inhibition for FSHD, primary screen (AID 1084). The settings on record: FRG1 promoter luciferase, higher = more signal, called active from +8 up or from −8 down.
Assay [9] in a line: small molecules captured by biotinylated probe aFST – biochemical, small-molecule microarray, fluorescence 635/667, stem cell growth factor project, primary screen (AID 1086).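 Further: score merges 667 nm fluorescence with signal-to-noise of each printed compound spot.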 The conditions noted are these: higher = more signal.
The nature of assay [10]: binders of probe aHhip on microarray, primary screen, stem cell growth factor project, biochemical, small-molecule microarray, fluorescence 635/667 (AID 1087).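 Further: score merges spot fluorescence at 667nm with spot signal to noise ratio.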 The conditions noted are these: higher = more signal.
The test system of assay [11] is PRMT1 (protein arginine N-methyltransferase 1). Put plainly: small molecules binding arginine methyltransferase PRMT1 – biochemical, small-molecule microarray, 635 nm fluorescence, primary screen (AID 1088).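 Further: binding of Prmt1 protein to compounds spotted on small-molecule microarray slides.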 The conditions noted are these: higher = more signal.
Assay [12] can be described thus: growth effects on S. cerevisiae YJM789 – YJM789 clinical isolate, OD600, 24 h, basal, primary screen (AID 1089).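 Further: growth of clinical yeast isolate S. cerevisiae YJM 789 seeded 1000 cells per well; test concentration not given here.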 The settings on record: higher = more signal, called active from +8 up or from −8 down.
Assay [13] in a line: S. pombe growth modifiers, basal conditions – strain 972, OD600, 24 h, no modulator, primary screen (AID 1090).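 Further: basal condition with compound alone and no growth modifier present; test concentration not given here.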 The settings on record: S. pombe 972 growth, higher = more signal, called active from +8 up or from −8 down.
Assay [14] in a line: budding yeast growth modifiers under rapamycin – strain BY4716, OD600, 96 h, primary screen (AID 1091). Further: test concentration not given here. The conditions noted are these: S. cerevisiae BY4716 + rapamycin, higher = more signal, called active from +8 up or from −8 down.
Assay [15] has as its target Torsin-1A-interacting protein 2 (Homo sapiens) (UniProt Q8NFQ8). Put plainly: small molecules binding lysate-expressed LULL1 – cell lysate, human LULL1 lysate, 635/667 nm fluorescence, primary screen (AID 1092).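 Further: probe is lysate of COS7 cells overexpressing human LULL1; score merges per-feature 667 nm fluorescence with signal-to-noise.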 The settings on record: small-molecule microarray, hLULL1 lysate binding, 635 nm fluorescence; higher = more signal.
A short description of assay [16]: optical density change of DRC41 E. coli – strain DRC41, OD650, 24 h, E. coli filamentation project, primary screen (AID 1093).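 Further: MC1000 strain lacking acrAB efflux and sulA so SOS filamentation is blocked; test concentration not given here.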 The settings on record: E. coli DRC41 growth, higher = more signal, called active from +8 up or from −8 down.
Assay [17] in a line: probe aLefty2 binding to arrayed compounds – biochemical, biotinylated probe, 635/667 nm fluorescence, primary screen (AID 1094).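 Further: score merges spot fluorescence near 667 nm with spot signal-to-noise ratio.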 The settings on record: small-molecule microarray, higher = more signal.
Assay [18] has as its system Noggin (protein binding on small-molecule microarray). Kind of assay: small molecules binding Noggin protein – biochemical, 635/667 nm fluorescence, primary screen (AID 1095).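 Further: score merges 667 nm feature fluorescence with signal to noise over triplicate slides.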 The settings on record: 635 nm fluorescence, higher = more signal.
Assay [19] concerns the target Neurogenic locus notch homolog protein 3 (Homo sapiens) (UniProt Q9UM47). Put plainly: small molecules binding NOTCH3 protein – biochemical, 635/667 nm fluorescence, primary screen (AID 1096). The conditions noted are these: small-molecule microarray, 635 nm fluorescence, higher = more signal.
The nature of assay [20]: probe aEGFR binding to arrayed compounds – biochemical, biotinylated probe, 635/667 nm fluorescence, primary screen (AID 1097).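 Further: probe is a biotinylated anti-EGFR antibody binding compounds printed on slides; score combines fluorescence near 667 nm and signal to noise of each spot.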 The settings on record: small-molecule microarray, higher = more signal.

The source made the active and inactive calls.

Pro-neuregulin-1, membrane-bound isoform (Homo sapiens), sequence (Q02297 whole entry, looked up, the tested form may be a part, canonical isoform): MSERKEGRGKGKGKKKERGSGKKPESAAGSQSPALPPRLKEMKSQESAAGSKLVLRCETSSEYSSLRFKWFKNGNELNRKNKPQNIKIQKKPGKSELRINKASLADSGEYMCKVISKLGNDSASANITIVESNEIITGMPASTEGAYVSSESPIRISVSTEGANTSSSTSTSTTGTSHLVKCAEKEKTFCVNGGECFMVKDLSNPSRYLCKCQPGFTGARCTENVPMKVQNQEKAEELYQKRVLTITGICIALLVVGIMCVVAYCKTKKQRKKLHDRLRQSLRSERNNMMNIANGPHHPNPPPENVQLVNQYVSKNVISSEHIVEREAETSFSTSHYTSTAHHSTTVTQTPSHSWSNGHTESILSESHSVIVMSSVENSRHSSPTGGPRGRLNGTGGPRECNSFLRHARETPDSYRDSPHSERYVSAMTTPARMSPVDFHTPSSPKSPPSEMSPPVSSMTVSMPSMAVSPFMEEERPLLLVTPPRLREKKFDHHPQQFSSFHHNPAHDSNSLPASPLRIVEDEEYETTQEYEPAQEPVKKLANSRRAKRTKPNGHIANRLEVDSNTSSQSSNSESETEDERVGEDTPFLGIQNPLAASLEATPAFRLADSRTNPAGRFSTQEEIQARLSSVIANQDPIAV
Torsin-1A-interacting protein 2 (Homo sapiens), sequence (Q8NFQ8 whole entry, looked up): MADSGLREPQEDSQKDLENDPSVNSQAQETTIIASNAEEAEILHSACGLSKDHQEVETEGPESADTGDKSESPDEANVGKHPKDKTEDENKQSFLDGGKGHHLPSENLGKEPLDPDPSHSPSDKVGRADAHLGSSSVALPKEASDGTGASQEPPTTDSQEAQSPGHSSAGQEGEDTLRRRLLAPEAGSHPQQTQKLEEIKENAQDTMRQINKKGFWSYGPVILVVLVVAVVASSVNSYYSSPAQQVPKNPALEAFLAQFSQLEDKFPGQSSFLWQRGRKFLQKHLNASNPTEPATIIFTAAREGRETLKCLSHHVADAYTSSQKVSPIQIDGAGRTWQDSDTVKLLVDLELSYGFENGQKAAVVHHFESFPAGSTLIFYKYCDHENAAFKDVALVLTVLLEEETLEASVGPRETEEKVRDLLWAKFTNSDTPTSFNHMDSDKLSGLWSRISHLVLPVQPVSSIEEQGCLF

Consider `CCOC(=O)[C@H](CC(C)C)NC(=O)CCC1CC(OC(=O)NCCc2ccc(F)cc2)CC2(CCCC(COC(=O)NCC3CCCCC3)O2)O1` (stereo not given in full), for which the composite z-score was -0.595 in [1]; 0.101 in [2]; -0.0652 in [3]; 0.817 in [4]; 0.482 in assay [5]; 0.301 in assay [6]. Moreover, the composite z-score in assay [7] is 1.1; in assay [9], -0.0627; in [10], -0.19; in assay [11] it was 0.49; in [15], 1.12; in assay [17] it was -0.231. For the same compound, the composite z-score in [18] is 0.266; in [19], 0.291; in assay [20], 0.0069. Further, the z-score in [8] was 0.605 (inactive); in assay [12] it was -0.808 (inactive); in [13] it was 0.541 (inactive); in assay [14], 1.23 (inactive); in [16] it was -0.61 (inactive).
On to `COC(=O)[C@@H]1CC[C@H](C)[C@@H](c2ccc(C)cc2)N1C(=O)c1ccc(C=NOCC[C@@H]2C=C[C@H](OC(C)=O)[C@@H](COC(C)=O)O2)cc1`, for which the composite z-score is -0.381 in assay [1]; 0.333 in assay [2]; -0.11 in [3]; 0.332 in assay [4]; 0.7 in [5]; 0.102 in assay [6]. Further, the composite z-score in assay [7] was 0.61; in assay [9], 0.0627; in assay [10], 0.0505; in assay [11], 0.903; in [15], 0.105; in [17], -0.0736. In addition, the composite z-score in assay [18] is 0.647; in assay [19], 0.792; in assay [20], -0.0397. Besides, the z-score in [8] was 0.579 (inactive); in assay [12] it was 1.09 (inactive); in assay [13], 1.58 (inactive); in assay [14] it was 1.81 (inactive); in [16], 0.411 (inactive).
Regarding `COc1ccc(O[C@@H]2[C@H](O)CO[C@H]2C=Cc2ccccc2)cc1`, the composite z-score in [1] is -0.323; in assay [2], 0.26; in assay [3] it was -0.113; in assay [4], 0.649; in [5], -0.625; in assay [6] it was 0.0515. Further, the composite z-score in assay [7] is -0.839; in [9], -0.367; in [10] it was -0.0994; in [11], 0.619; in assay [15], 0.108; in assay [17], -0.214. The composite z-score is 0.146 in [18], -0.167 in [19] and -0.148 in assay [20]. Besides, the z-score was -1.39 (inactive) in assay [8]; -2.63 (inactive) in assay [12]; -3.17 (inactive) in [13]; -0.856 (inactive) in assay [14]; 0.473 (inactive) in assay [16].
For `CO[C@H]1COC(=O)[C@@H]2CCCN2C(=O)CC=C[C@@H](C)[C@H](OC)COC(=O)[C@@H](OCc2ccccc2)C=C[C@@H]1C`, the composite z-score in assay [1] is -0.466; in assay [2] it was 1.29; in assay [3], -0.175; in assay [4] it was -0.477; in assay [5], -0.624; in [6], -0.233. The composite z-score in assay [7] is 0.269; in assay [9], 0.317; in assay [10], 0.176; in [11], 1.3; in assay [15], -1.13; in assay [17], -0.155. Besides, the composite z-score is 1.08 in assay [18], -0.203 in assay [19] and 0.0564 in [20]. The z-score in assay [8] was -0.0576 (inactive); in assay [12] it was 0.14 (inactive); in assay [13], -0.826 (inactive); in assay [14], 0.087 (inactive); in [16] it was 0.279 (inactive).
In the case of `COC(=O)CC=C[C@@H](C)[C@@H](C=NOC(C)CN1CCCc2nc(C)c(C)cc21)OC` (stereo not given in full), the composite z-score in [1] was -0.111; in [2], 0.382; in assay [3], -0.121; in assay [4], 0.354; in [5], 0.401; in [6] it was -0.171. Further, the composite z-score in assay [7] is 0.375; in assay [9], 0.0017; in assay [10], -0.0237; in assay [11] it was 0.356; in [15] it was 0.283; in assay [17] it was -0.165. Moreover, the results for the composite z-score in assay [18], in [19] and in assay [20] were 0.541, 0.625 and 0.0009, respectively. Further, the z-score in [8] is 0.422 (inactive); in [12], 0.293 (inactive); in [13], 0.245 (inactive); in assay [14], 0.0448 (inactive); in assay [16] it was -0.64 (inactive).
